The results in this text go back to PubChem BioAssay (EPA / NIEHS).

One may read the AC50 as the concentration at which the activity in the assay is half-maximal.

Structures are written as SMILES. Activity calls are given as the source filed them. The calls were made as follows: active = hit-call score of the fitted dose curve at least 0.9, where 1 is the maximum; inactive = score below 0.9.

Read-out in the assay: urokinase plasminogen activator (uPA), PLAU (gene 5328)
Put plainly: BSK_BE3C_uPA: BioMAP Diversity Plus: BE3C Assay for urokinase plasminogen activator (uPA) Biomarker Activity (AID 2283038). Conditions: primary human bronchial epithelial cells; actives raise or lower the signal. How it is done: BSK_BE3C is a cell-based, multiplexed-readout assay that uses bronchial epithelial cell, a human lung primary cell, with measurements taken at 24 hours after chemical dosing in a 96-well plate.BSK_BE3CA is an assay component measured in the BSK_BE3C assay. It measures uPA antibody related to regulation of gene expression using ELISA technology.Data from the assay component BSK_BE3CA was analyzed into 1 assay endpoint. This assay endpoint, BSK_BE3CA, was analyzed with bidirectional fitting relative to DMSO as the negative control and baseline of activity. Using a type of binding reporter, gain or loss-of-signal activity can be used to understand changes in the signaling as they relate to the gene PLAU. Furthermore, this assay endpoint can be referred to as a primary readout, because this assay has produced multiple assay endpoints where this one serves a signaling function. To generalize the intended target to other relatable targets, this assay endpoint is annotated to the protease intended target family, where the subfamily is serine protease.
The levels of cell surface (or secreted, indicated by the prefix "s") biomarker endpoints were measured by ELISA. Overt cytotoxicity to cells in confluent adherent cultures (all systems other than the BT system) was assessed by measuring total protein levels using sulforhodamine B (SRB) staining in parallel cultures at the time of biomarker measurements, indicated as SRB endpoints. For proliferation assays for adherent cell types, individual cell types are cultured at sub-confluence and relative cell numbers quantified by SRB staining at time points optimized for each system (48 h: 3C and CASM3C systems; 72 h: BT and HDF3CGF systems; 96 h: SAg system). SRB was performed by staining cells with 0.1% SRB after fixation with 10% TCA and reading wells at 560 nm.Viability and proliferation of PBMC (T cells) was quantified by Alamar Blue reduction for the SAg and BT systems. For PBMC viability (referred to as PBMC Cytotoxicity within the assay endpoint names), cells were plated (75,000/well in a 96-well plate) and then chemical samples added for 1 h before addition of activators, SEB and TSST-1 (20 ng/mL final concentration each). Cells were incubated for 90 h. Then, Alamar Blue (20 uL/well) (Invitrogen, Cat DAL1100) was added for 6 h, and the plates were read with a fluorescence microplate reader at 546/580 nm (excitation/emission). For PBMC proliferation, cells were plated and activated as above but incubated for only 16 h prior to addition of Alamar Blue. Plates were read after 6 h.
With `CN1C(=O)CC[C@H]1c1cccnc1`, the outcome was inactive. For the compound `Clc1cc(Cl)c2c(c1)N=C1CCCCCN1C2`, the outcome was inactive.

For `O=C=NCCCCCCN=C=O`, the result was inactive. Same read-out and setting: for `C[C@]12CC[C@@H]3c4ccc(O)cc4CC[C@H]3[C@@H]1CC[C@H]2O` the value was “inactive”. Regarding `COc1cc(C(=O)NC2CCN(C)CC2)ccc1Nc1ncc2c(n1)N(C1CCCC1)CC(F)(F)C(=O)N2C`, the AC50 is 12.6 µM (active).

In the case of `CCO[Si](CCCNC(N)=O)(OCC)OCC`, the result was inactive. Consider `CCN(CC)C(=O)c1cc(S(=O)(=O)Cc2ccccc2)c(N2CCC(c3ccccc3)CC2)cc1N(CC)CCN(C)C`, for which the half-maximal activity concentration (AC50) is 10.3 µM (active).

For `CN1C(=O)N(c2ccccc2Br)Cc2cnc(Nc3ccc4c(c3)OCC(CO)O4)nc21` (stereo not given), the half-maximal activity concentration (AC50) is 5.91 µM (active). With `Cc1ccc(C(C)C)cc1`, the outcome was inactive. In the case of `NCc1cccc(C2CCN(C(=O)c3ccc(C#Cc4ccccc4F)o3)CC2)c1`, the AC50 is 7.93 µM (active). `Cc1oc2c(NC(=O)c3c(Cl)cccc3Cl)cccc2c1C(C)(C)O`: the outcome was inactive. For the compound `CC[C@H](NC(=O)c1cc(F)ccc1NS(=O)(=O)c1cccc2cccnc12)c1ccccc1`, the result was inactive.

`CC/C(=C(/CC)c1ccc(O)cc1)c1ccc(O)cc1`: the AC50 was 33.6 µM (active). Turning to `CCCCOC(=O)c1ccc(O)cc1`, the result was inactive. As for `CCCCCCCCOc1ccc(C(=O)c2ccccc2)c(O)c1`, the result was inactive. In the case of `Cc1cc(F)ccc1-c1cc(N2CC[C@@H](O)[C@H]2CO)ncc1N(C)C(=O)C(C)(C)c1cc(C(F)(F)F)cc(C(F)(F)F)c1`, the AC50 is 14.8 µM (active). On to `CCCOC(=O)c1cc(O)c(O)c(O)c1`, for which the result was inactive.

Regarding `O=C(O)c1ccccc1-n1cc(C(=O)O)c(=O)c2cc(Nc3c(F)cc(F)cc3Cl)c(Cl)cc21`, the outcome was inactive. For `CC(C)(c1cc(Br)c(O)c(Br)c1)c1cc(Br)c(O)c(Br)c1`, the half-maximal activity concentration (AC50) was 9.34 µM (active). Regarding `Oc1ccccc1`, the result was inactive.

For the compound `CC(O)CC(C)(C)O` (stereo not given), the outcome was inactive. On to `Cc1cn([C@H]2C[C@H](N=[N+]=[N-])[C@@H](CO)O2)c(=O)[nH]c1=O`, for which the outcome was inactive. Same read-out and setting: for `CC(=O)N1CCN(c2ccc(OC[C@H]3CO[C@](Cn4ccnc4)(c4ccc(Cl)cc4Cl)O3)cc2)CC1` the value was “inactive”; for `Cc1c2ccccc2c(C)c2c1ccc1ccccc12`, “inactive”.

In the case of `c1ccc(C[n+]2cccc3ccccc32)cc1`, the result was inactive. On the same count and under the same terms, the value for `CCCCCCCCCCCCO` was “inactive”. As to `CCN(Cc1cccnc1)C(=O)c1cccc(Cl)c1[C@]1(C)C(=O)N(Cc2ccc(OC)cc2OC)c2ccc(Cl)cc21`, the AC50 was 5.67 µM (active). Take `CCCC(=O)OCCC(C)C`: the result was inactive. In the case of `O=C1CCC(C2CCCCC2)CC1`, the outcome was inactive. As for `c1ccc2n[nH]nc2c1`, the outcome was inactive. Still for that read-out and setting: the value for `O=c1c(-c2ccc(O)cc2)coc2cc(O)cc(O)c12` was “inactive”; that for `Oc1ccc2ccccc2c1` was “inactive”. Take `Cc1cc2c(cc1C(F)(F)F)N(C(=O)Nc1ccc(Oc3cccnc3C)nc1)CC2`: the half-maximal activity concentration (AC50) was 11.7 µM (active). On the same count and under the same terms, for `Clc1ccccc1C(c1ccccc1)(c1ccccc1)n1ccnc1` the value was 9.81 µM (active). Turning to `CC(C)(O)c1ccc(CNC(=O)c2cccnc2Oc2ccc3nonc3c2)cc1`, the outcome was inactive. On the same count and under the same terms, for `CCCCCCCCCC(=O)O` the value was “inactive”; for `c1ccc2ccccc2c1`, “inactive”. Regarding `CCCCCCCCOC(=O)c1cc(O)c(O)c(O)c1`, the AC50 is 37.7 µM (active). In the case of `Cc1ncc(CO)c(CO)c1O`, the result was inactive. Regarding `CC1(C)NC(=O)N(c2ccc([N+](=O)[O-])c(C(F)(F)F)c2)C1=O`, the outcome was inactive.
